HPGD inh = blocks human HPGD enzyme activity; P15428; purified HPGD, NADH fluorescence kinetic, PGE2 substrate; Potency, µM, without a hit: at the top dose activity change, negative = inhibition, hits mostly inhibitors; 150,000 compounds, 4.3% hits; AID 894; further: potency means the concentration at half of the fitted maximal effect
Target sequence (P15428 whole entry, looked up): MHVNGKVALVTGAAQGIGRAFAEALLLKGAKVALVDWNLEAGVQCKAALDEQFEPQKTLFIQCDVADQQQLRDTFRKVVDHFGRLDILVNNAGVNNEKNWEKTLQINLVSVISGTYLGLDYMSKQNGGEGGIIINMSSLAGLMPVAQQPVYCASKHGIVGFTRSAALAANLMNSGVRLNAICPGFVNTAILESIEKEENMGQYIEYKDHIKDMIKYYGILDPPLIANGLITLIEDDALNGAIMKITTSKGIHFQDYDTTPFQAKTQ
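20 nM HPGD preincubated 15 min at room temperature with compound in 50 mM Tris-HCl pH 8, 0.01% Tween 20. Started with 1 mM NAD+ and 30 uM prostaglandin E2; NADH fluorescence (360/450 nm) read 5 times over 30-s intervals, last minus first.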
PNC inhibitor = blocks assembly of the perinucleolar compartment. PC3M PTB-GFP, PNC prevalence imaging, 16 h; hits give low values. activity change (PNC), negative = inhibition, % at 10 µM. 140,000 compounds, 3.1% hits. AID 2417;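 active means readout at or below -70, meaning at least 70% loss of cells showing the perinucleolar compartment, a nuclear body marking cancer cells; inconclusive means readout between -30 and a set limit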;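 further: plate controls were DMSO wells for no effect and camptothecin positive control wells for full effect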
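PC3M cells stably expressing PTB-GFP, 750–1000 cells/well, treated 16 h at 37 °C with compound (23 nl of library stock), in duplicate. After paraformaldehyde fixation and Hoechst stain, imaged at 20x; PNC prevalence scored by image analysis.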
Lamin A splicing = LMNA splicing modulation; HeLa LMNA splicing GFP/RFP minigene ratio, 48 h; 200,000 compounds, 0.01% hits; Potency, µM (doses to about 46.1 µM), inactives show top-dose ratio change, negative = inhibition, usual class: inhibitors; active means well fitted inhibition curve with a large enough effect in the signal ratio, with a control signal flat, not every such curve was filed as active; inconclusive means small, poorly fitted or top-dose-only effect, or effect the other way, or a change in a side signal; the % refers to the signal ratio; further: potency means the concentration at half of the fitted maximal effect
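Read-out is the ratio of GFP to DsRed2 object intensity, acquired by 488 nm laser-scanning cytometry on HeLa lamin A-EGFP minigene reporter cells. Compound incubation 48 hrs at 37 °C in Opti-MEM with 2% FBS; DMSO 0.5% final.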
12-hLO inh = 12-hLO (ALOX12) enzyme inhibition; 150,000 compounds, 0.12% hits; P18054; Potency, µM (series often up to 57.1 µM), for the others: top-dose activity change, negative = inhibition, actives largely listed as inhibitors; purified 12-hLO, xylenol orange hydroperoxide absorbance; active means well fitted inhibition curve with a large enough effect; inconclusive means small, poorly fitted or top-dose-only effect; further: potency means the concentration at half of the fitted maximal effect; nearly all actives have a fitted effect of over 55% in size
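Hydroperoxide formation by human 12-lipoxygenase from 40 uM arachidonic acid was followed colorimetrically via ferric-xylenol orange complex, using the 573/405 nm absorbance ratio. Enzyme concentration was 150 nM, with 30 min reaction at room temperature.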
ALDH1A1 block = ALDH1A1 (human) enzyme inhibition; P00352; Purified ALDH1A1, NADH fluorescence, propionaldehyde substrate; Potency, µM (series often up to 75.3 µM), for the others: top-dose activity, negative = inhibition, most hits filed as inhibitors; 220,000 compounds, 7.3% hits; AID 1030;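 further: potency means the concentration at half of the fitted maximal effect; plate controls were no enzyme wells and a reference inhibitor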
Target sequence (P00352 whole entry, looked up): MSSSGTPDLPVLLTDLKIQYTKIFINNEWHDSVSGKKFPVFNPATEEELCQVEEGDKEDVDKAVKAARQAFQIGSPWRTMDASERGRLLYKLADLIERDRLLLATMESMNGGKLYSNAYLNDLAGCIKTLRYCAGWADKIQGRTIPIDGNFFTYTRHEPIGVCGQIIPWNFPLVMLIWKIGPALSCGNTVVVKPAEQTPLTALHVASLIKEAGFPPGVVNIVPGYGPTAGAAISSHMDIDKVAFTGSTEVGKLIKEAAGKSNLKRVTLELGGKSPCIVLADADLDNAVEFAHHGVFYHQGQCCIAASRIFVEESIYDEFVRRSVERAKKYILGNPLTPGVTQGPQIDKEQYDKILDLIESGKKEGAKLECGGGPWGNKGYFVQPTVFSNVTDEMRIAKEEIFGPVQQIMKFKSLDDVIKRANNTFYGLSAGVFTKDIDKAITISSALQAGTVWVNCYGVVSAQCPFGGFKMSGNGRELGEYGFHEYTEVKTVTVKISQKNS
An asterisk follows results filed as active; ? = inconclusive; / = not tested or not shown; ! = not active in a repeat; [ ] = another dose, or the depositor's remark. Rows were chosen to be rich in hits. Some 10% of all compounds tested hit in one or more screens of this group. Unless noted, the call rests on the fitted dose curve; in most records, active means well fitted inhibition curve with a large enough effect (not every such curve was filed as active); inconclusive means small, poorly fitted or top-dose-only effect, or another doubt; inactive means no such curve, though single readings can be large or run the other way. Unless noted, on the % scale 0 is the no-effect control and ±100 the full control effect.

SMILES | HPGD inh | PNC inhibitor | Lamin A splicing | 12-hLO inh | ALDH1A1 block
CC(C)(C)c1[nH]nc2c1C(c1ccoc1)C(C#N)=C(N)O2 (stereo unspecified) | -17% | -22 | -6% | 4% | 16µM*
O=C(c1cc(-c2ccccc2)on1)N1CCC2(CC1)OCCO2 | / | / | -11%[46 µM] | / | 2%
CCN1C(=O)/C(=C/c2ccc3c(c2)CCN3CCCCl)C(=O)NC1=S | 7.9µM* | -99* | -11% | -28% | 0.2µM*
N#C/C(=C\c1ccc(O)c(O)c1)C(=O)NCCCNC(=O)/C(C#N)=C/c1ccc(O)c(O)c1 | 16µM* | / | ? | ? | ?
NNc1nncn1N | -11% | / | / | -3%[11.4 µM] | -8%[13.5 µM]
O=c1c2ccccc2nc(CNCc2ccco2)n1-c1ccc(F)cc1 | -5% | -83* | 6% | 1% | 0%
C=CCSc1nnc(NC(=O)c2ccc(Cl)nc2)s1 | 28µM* | -24 | 4% | -1% | ?
N#CC(O)c1ccccc1 (stereo unspecified) | -1% | / | / | 0% | 0%
O=P(O)(O)C(O)(Cn1ccnc1)P(=O)(O)O | 0% | / | ? | 3%[0.00818 µM] | -1%
COc1ccc(-c2cc(C(F)(F)F)n3nc(C(=O)N4CCC5(CC4)OCCO5)cc3n2)cc1OC | 13µM* | -2 | 6% | -7% | 10µM*
C=CCN1C(=O)C2(C(C(=O)OCC)=C(N)Oc3ccccc32)c2c1c1ccccc1oc2=O (stereo unspecified) | -8% | -15 | -5% | -17% | 0.4µM*
CCCCC/C=C\C/C=C\C/C=C\C/C=C\CCCC(=O)NCCO | -11% | / | / | 4%[0.00818 µM] | 10µM*!
O=Cc1ccc2c(c1)OCO2 | -8% | / | / | 2% | ?
BrCCBr | -3% | / | / | 0% | 5%
CCOC(=O)c1c(N)n(Cc2ccc(OC)cc2)c2nc3ccccc3nc12 | ? | 9 | 8% | -28% | ?
Cc1ccccc1N1C(=O)NC(=O)/C(=C\c2cnn(-c3ccccc3)c2)C1=O | 10µM* | -13 | ? | -9% | 18µM*
Cc1c(C=C2C(=O)NC(=O)NC2=O)c(=O)n(-c2ccccc2)n1C | / | / | -4%[46 µM] | / | 3%
CCOC(=O)C1=C(N)OC2=C(C(=O)CCC2)C12C(=O)N(CC(N)=O)c1ccccc12 (stereo unspecified) | -7% | -15 | 7% | 0% | 4%
CC(ON1CC1(C(F)(F)F)C(F)(F)F)(C(N)=O)C(N)=O (stereo unspecified) | -5% | -93* | 9% | 0% | 8%
Cc1cc(/C=C2\C(=O)NC(=O)N(c3ccc(Cl)cc3)C2=O)c(C)n1-c1sc2c(c1C#N)CCCC2 | 10µM* | 51 | -7% | -9% | 0.25µM*
CCN1C(=O)/C(=C\c2ccc([N+](=O)[O-])s2)C(=O)NC1=S | / | / | / | / | 27%
COCCn1c(SCc2ccccc2Cl)nc2c1c(=O)[nH]c(=O)n2C | ? | -9 | 15% | -5% | 14µM*
CCCCCn1c(Sc2ccccc2)nc2c1c(=O)[nH]c(=O)n2C | -7% | 21 | -1% | -3% | ?
O=c1[nH]c(=O)n(-c2ccc(Cl)cc2)c(O)c1C=Nc1ccc(S(=O)(=O)Nc2nccs2)cc1 | 22µM* | ? | 2% | 0% | ?
CCCCC/C=C\C/C=C\CCCCCCCCCC(=O)NCCO | -7% | / | / | 5% | -3%
SMILES | HPGD inh | PNC inhibitor | Lamin A splicing | 12-hLO inh | ALDH1A1 block
COC(=O)c1c(N)n(Cc2ccc(OC)cc2)c2nc3ccccc3nc12 | ? | -82* | -8% | -10% | ?
O=C(O)c1ccc(Cl)nc1 | -13% | 57 | -11% | 4% | 2%
CC(=O)O[C@H]1C[C@@H]2CCC3C(CC[C@@]4(C)[C@H]3C[C@H]([N+]3(C)CCCCC3)[C@@H]4OC(C)=O)[C@@]2(C)C[C@@H]1[N+]1(C)CCCCC1 (stereo partly specified) | -14% | / | ? | / | -7%
COc1ccc(/C=C/C(=O)c2c(O)n(CCC3=CCCCC3)c(=O)[nH]c2=O)cc1 | -8% | -25 | -15% | -2% | ?
CCn1nc(-c2ccccc2)nc2c(=O)n(C)c(=O)nc1-2 | -14% | -100* | ? | -6% | ?
Cc1ccc(-n2c(O)c(/C=N/Nc3ccccc3)c(=O)[nH]c2=O)cc1C | / | / | ? | / | 1%
N[C@H](Cc1ccc2oc3cc(=O)c4ccccc4c-3nc2c1)C(=O)O | -10% | / | / | -3%[11.4 µM] | ?
O=C(c1ccco1)c1cn(Cc2ccc(Cl)cc2)c2ccccc12 | -15% | -30 | 12% | -9% | 4%
COc1ccc2c(c1)c(CCN1CCOCC1)c(C)n2C(=O)c1cccc(Cl)c1Cl | 28µM* | / | / | -7% | -10%
CCSc1nnc([C@@H](N)Cc2ccccc2)o1 | -9% | ? | 3% | 2% | 15µM*
O=C(CN1CCOCC1)c1ccc2cc[nH]c2c1 | -25% | 29 | -10% | -4% | ?
CCCCC/C=C\C/C=C\C/C=C\C/C=C\CCCC(=O)NCc1ccoc1 | -26% | / | / | -9%[0.00818 µM] | 18µM*
CN(C)CCC=C1c2ccccc2CCc2ccccc21 | -1% | -3 | ? | -1% | 18µM*!
CCCCC(=O)Cl | -8% | / | / | -4% | ?
COc1cc([C@@H](O)CN)ccc1O | / | / | / | 3% | /
CCCN1CCCC2Cc3[nH]ncc3CC21 (stereo unspecified) | -6% | / | ? | / | 3%
COc1cc(N2CCOCC2)ccc1C=C1C(=O)NC(=O)NC1=O | 32µM* | ? | -6% | 1% | 13µM*
COc1ccc(N/N=C/c2c(O)n(-c3cccc(C)c3)c(=O)[nH]c2=O)cc1 | / | / | 14%[46 µM] | / | 3.2µM*
O=C(O)CNC(=O)[C@@H](CS)Cc1ccccc1 | 7.9µM* | / | -8% | -3%[25.6 µM] | ?
C[C@H]1O[C@@H](O[C@H]2[C@@H](O)C[C@H](O[C@H]3[C@@H](O)C[C@H](O[C@H]4CC[C@]5(C)C6CC[C@]7(C)[C@@H](C8=CC(=O)OC8)CC[C@]7(O)C6CC[C@@H]5C4)O[C@@H]3C)O[C@@H]2C)C[C@H](O)[C@@H]1O (stereo partly specified) | -3% | / | / | -1% | 3%
Nn1c(COc2ccc(Cl)cc2)n[nH]c1=S | / | / | / | / | 25µM*
CCNCCC1(CC)C(=O)NC(=O)NC1=O | -3% | / | / | 5%[11.4 µM] | 4%[13.5 µM]
C=C(C)c1ccccc1 | -1% | / | / | -1% | 7%
CC1CCN(C(=O)CCl)CC1 | 4% | -24 | 3% | -1% | 0.35µM*
CN(N=O)c1cc(O)ccc1O | 14µM* | / | ? | -2% | 20µM*
Clc1nc(Cl)nc(Cl)n1 | -6% | / | / | -3% | 2.2µM*
CCCCC/C=C\C/C=C\C/C=C\C/C=C\CCCC(=O)NCCc1ccc(O)c(O)c1 | ? | / | / | ? | 16µM*!

Screening data as filed in PubChem.
